Assay outcomes: PubChem, National Center for Advancing Translational Sciences (NCATS)
CHX counter = counter-screen for Shiga toxin inhibitors: cycloheximide protein synthesis inhibition. cell reporter, cycloheximide protein synthesis inhibition counterscreen. max response, %. actives 12% (n = 300,000); in the data active means max response mostly above about 13%, no sharp cut-off; inactive means mostly below about 14%; further: read at 38.3 µM for the half of the compounds with a filed dose; 0% is about no effect
Pf growth 48h = inhibits P. falciparum growth in the first generation, 48 h. P. falciparum luciferase growth in erythrocytes, 48 h. Potency, µM (series often up to 28.7 µM), for the others: top-dose activity change, negative = inhibition, actives largely listed as inhibitors. actives 5.9% (n = 310,000); further: potency means the concentration at half of the fitted maximal effect; on the % scale 0 is the no-effect control and ±100 the full control effect
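Read-out is firefly luciferase luminescence from an integrated reporter in P. falciparum, so falling signal marks reduced parasite growth. Infected erythrocytes were at 2% hematocrit and 0.1% parasitemia (final) in Albumax-supplemented RPMI 1640.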
Pf growth 96h = inhibits malaria parasite growth, 96 h; P. falciparum luciferase reporter growth, 96 h; Potency, µM (titrated, usually from 28.7 µM), without a hit: top-dose activity change, negative = inhibition, hits mostly inhibitors; actives 6.9% (n = 320,000); AID 504834; further: potency means the concentration at half of the fitted maximal effect; on the % scale 0 is the no-effect control and ±100 the full control effect
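Parasite growth measured via integrated firefly luciferase reporter in P. falciparum. Infected erythrocytes at 2% hematocrit, 0.05% parasitemia final were treated 96 hours at 37 C under 5% CO2, and luminescence was read.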
Shiga inhibitor = blocks Shiga toxin action in Vero cells. Vero cells, Shiga toxin protein synthesis inhibition reporter. inhibition, % at 38.7 µM. actives 9.2% (n = 290,000); in the data active means inhibition mostly above about 28%, no sharp cut-off; inactive means mostly below about 43%; further: 0% is about no effect
* hit, by the source's call; i = inactive; ? = inconclusive; nt = no result shown; + = active, no number; [ ] = dose if it differs, or a comment. Sampled rows, rich in hits. Any-hit rate of the full collection: about 21%. Unless noted, the call rests on the fitted dose curve; in most records, active means well fitted inhibition curve with a large enough effect; inconclusive means small, poorly fitted or top-dose-only effect, or another doubt; inactive means no such curve, though single readings can be large or run the other way.

SMILES | CHX counter | Pf growth 48h | Pf growth 96h | Shiga inhibitor
CCn1cc(Br)c(C(=O)Nc2cccc(SC)c2)n1 | 32.4* | 87.1% | 9.2% | +
C=CCn1c(NC(=O)c2ccccc2)nc2ccccc21 | 42.7* | ? | 11.7µM* | 52.8*
CCOC(=O)c1c(S(=O)(=O)NCC(=O)NCc2cccc(C)c2)c(C)n(C)c1C | -2.9 | 9.3% | 14.7% | -3.7
O=C(CCc1ccccc1)N1CCCC(Nc2ccc(F)cc2)C1 (stereo not drawn) | 8.9 | ? | ? | 5.4
COc1c(C)cc(S(=O)(=O)NCCN2CCOCC2)c(C)c1C | -2.2 | -3.7% | ? | -3.3
CCOC(=O)C1(CC2CC2)CCN(Cc2cnc(N(C)C)s2)CC1 | 8.1 | -0.7% | -26.7% | 26.9
O=C(Nc1ccc(N2CCN(C(=O)c3ccccc3)CC2)cc1)c1cccs1 | 4.0 | -13.5% | 27.2% | 30.0
CN1CCN(c2ccccc2NC(=O)c2ccc(-c3cccc([N+](=O)[O-])c3)o2)CC1 | -0.3 | 10.4µM* | ? | -4.1
CCOc1ccccc1N(C(=O)c1snc(C(N)=O)c1N)C(C(=O)NC1CCCC1)c1cccs1 (stereo not drawn) | -3.0 | 9.28µM* | ? | -11.4
O=C(OCc1cc(=O)n2c(n1)sc1ccccc12)c1cccc(O)c1 | 23.3* | 71.9% | 32.1% | 49.0*
N#CCSc1ccc2nc(-c3ccccc3)cn2n1 | 27.6 | 134.1% | 127.4% | 105.2*
O=C(CCSc1nnc2ccccn12)Nc1ccc2c(c1)OCO2 | 17.4 | 11.0% | -2.1% | 21.7
COc1ccc(CCNC(=O)CCNC(=O)c2ccc([N+](=O)[O-])cc2)cc1 | -1.1 | nt | -5.3% | -2.1
COc1ccc(NC(=O)N/C=C/c2ccccc2)cc1 | 35.0* | 135.9% | 160.0% | 103.0*
CC[C@H](C)[C@H](NC(=O)CNC(=O)[C@H](CCCNC(=N)N)NC(=O)CNC(=O)[C@@H](NC(=O)[C@H](Cc1ccc(O)cc1)NC(=O)[C@H](Cc1c[nH]c2ccccc12)NC(=O)[C@H](C)NC(=O)[C@@H]1CCCN1C(=O)[C@H](CC(N)=O)NC(=O)[C@@H](NC(=O)[C@H](CC(=O)O)NC(=O)[C@@H]1CCCN1C(=O)[C@@H](N)[C@@H](C)O)[C@@H](C)CC)[C@@H](C)O)C(=O)N[C@@H](CCCNC(=N)N)C(=O)N1CCC[C@H]1C(=O)N[C@H](C(=O)NCC(=O)N[C@@H](CCCNC(=N)N)C(=O)N[C@@H](Cc1ccccc1)C(N)=O)C(C)C | -6.4 | nt | nt | -6.2
CC(NCC(=O)Nc1ccccc1C(=O)NC1CC1)c1ccco1 (stereo not drawn) | nt | 1.65µM* | 6.6% | nt
O=C(NC1CC1)C1=C[C@H](c2csc3ccccc23)C[C@H](OCc2ccc(CO)cc2)O1 | -3.5 | ? | ? | 2.1
CCCCNC(=O)COc1ccccc1[N+](=O)[O-] | 24.7* | 60.7% | 59.5% | 76.9*
COc1cc2ccccc2cc1C(=O)Nc1nccs1 | 27.5* | 149.1% | 78.1% | 49.3*
O=C(CN(CC1CCCO1)C(=O)CNS(=O)(=O)c1ccccc1)NCCc1ccccc1 (stereo not drawn) | -2.5 | 9.0% | -17.2% | -2.2
O=C1CCN(C(=O)/C=C/c2ccccc2)c2ccccc21 | 28.0* | 45.5% | ? | 41.2*
Cc1ccc(-c2cc(C(=O)Nc3ccc4c(c3)OCCO4)c3ccccc3n2)cc1 | 54.6* | -90.9% | 23.3% | 124.8*
COc1ccc(-c2nnc3ccc(SCC(=O)Nc4cc(C)on4)nn23)cc1 | -9.6 | -14.9% | ? | -3.5
C=CCn1c(SCC(=O)c2c(N)n(C3CC3)c(=O)[nH]c2=O)nnc1-c1ccccc1OC | nt | ? | 11.7µM* | nt
O=C(/C=C/c1ccco1)NC1=NCCS1 | 61.1* | 148.9% | ? | 42.7*
SMILES | CHX counter | Pf growth 48h | Pf growth 96h | Shiga inhibitor
O=C(Nc1cccc(S(=O)(=O)NC2=NCCCCC2)c1)c1cc(-c2ccncc2)nc2ccccc12 | 8.2 | ? | 11.7µM* | -3.4
C=CCOC(=O)/C(=C/c1cccnc1)NC(=O)c1ccccc1 | 4.3 | 8.7% | 33.9% | -7.4
O=C(NCc1csc(-c2cccs2)n1)Nc1cccc(Cl)c1 | 10.9 | 18.2% | ? | -13.0
CCC(=O)N(C(=O)CC)N1CCN(c2ccncc2S(=O)(=O)N2CCCCC2)CC1 | -3.3 | ? | ? | -26.6
O=C(/C=C/c1ccccc1Cl)OCC(=O)c1ccc[nH]1 | nt | 165.0% | 103.1% | nt
COc1ccc(Nc2oc(-c3ccccc3)nc2C#N)cc1 | 13.6* | 30.2% | ? | 70.3*
Nc1nc(N2CCN(C(=O)c3ccco3)CC2)nc2ccc(Br)cc12 | 25.4* | 34.7% | 34.2% | 50.1*
Nc1ccccc1C(=O)NNC(=O)C(=O)/C=C(\O)c1ccccc1 | 32.6* | 166.1% | 166.9% | 53.4*
CC1Cc2nc(SCC(=O)c3ccccc3)n(Cc3ccccc3)c(=O)c2S1 (stereo not drawn) | 14.2* | ? | ? | 40.5*
NS(=O)(=O)c1ccc(NC(=O)CSc2nc3c(cnn3-c3ccccn3)c(=O)[nH]2)cc1 | nt | 4.8% | -1.0% | nt
Cn1c(C(=O)c2ccccc2[N+](=O)[O-])nc2ccccc21 | 3.7 | 9.8% | -22.4% | 15.5
CC(C)(OC(=O)c1ccc(F)cc1)c1cc2ccccc2c(=O)o1 | nt | 0.9% | 35.3% | nt
Oc1cc2cc(CCN3CCN(c4nsc5ccccc45)CC3)c(Cl)cc2[nH]1 | nt | 13.5µM* | 10.7µM* | nt
CC(C)COc1cccc(-c2cc(C(=O)Nc3ccon3)c3ccccc3n2)c1 | 0.9 | 2.08µM* | -7.9% | -6.9
O=C(Nc1ccccc1)c1ccn[nH]1 | 38.4* | 337.3% | ? | 94.4*
CS(=O)(=O)c1ccc(Cl)c(NC(=O)CSc2nc3ccccc3c(=O)n2CCCN2CCOCC2)c1 | -2.6 | ? | 7.38µM* | -4.2
CC(=O)N(C)c1ccc(C(O)(C(F)(F)F)C(F)(F)F)cc1 | -0.9 | 13.1% | -0.4% | 25.0
Cc1ccc(/C=C2\SC(=S)N(CCC(=O)NCCCN3CCOCC3)C2=O)cc1 | 13.6 | -25.3% | ? | 25.0
COc1cc(-c2cc(C(=O)Nc3cccc(C(C)=O)c3)c3ccccc3n2)cc(OC)c1OC | 17.9* | ? | -21.0% | 5.8
CCOC(=O)c1ccc(COC(=O)c2nonc2N)cc1 | 21.6* | 0.0% | ? | 3.3
CC(C(=O)Nc1cc(C(F)(F)F)ccc1N1CCOCC1)N1C(=O)C2CCCCC2C1=O (stereo not drawn) | nt | -8.5% | 23.2% | nt
O=C(N/N=C/c1cccc([N+](=O)[O-])c1)c1cc[n+](CCO)cc1 | 3.8 | 81.7% | 27.9% | -10.8
Fc1cc(Cl)ccc1NC1=NCCCCC1 | -0.7 | 18.5% | 14.4% | -6.1
Cc1nc(N)nc(Nc2ccc(C#N)cc2)c1Br | -2.3 | -3.8% | -22.2% | 19.7
Cc1cccc2sc(N(CCCN(C)C)C(=O)c3ccc(C(=O)c4ccccc4)cc3)nc12 | -11.9 | 6.57µM* | -101.7% | -16.8
SMILES | CHX counter | Pf growth 48h | Pf growth 96h | Shiga inhibitor
CC(=O)N1CCc2ccc(S(=O)(=O)N3CCN(C)CC3)cc21 | -1.4 | 12.1% | 2.6% | -8.1
Cc1ccc(NC(=O)C2CCN(S(C)(=O)=O)CC2)cc1Cl | -3.0 | -7.8% | ? | nt
Nc1nonc1-n1nnc(C(=O)N/N=C/c2ccoc2)c1-c1ccccc1 | -7.8 | 17.7% | ? | -3.8
Cc1ccccc1NC(=S)NNC(=O)c1ccncc1 | -2.2 | -9.6% | 20.9% | 12.4
COc1ccc(-c2c(C)c3ccc(O)cc3oc2=O)cc1 | 53.4* | 48.2% | 54.9% | 50.0*
OCC[C@@H]1C[C@H](O)[C@@H](O)[C@]2(Cc3ccccc3CCO2)O1 | 1.3 | ? | 82.4% | -5.1
CCOc1cc(/C=C/c2cccc[n+]2C)ccc1O | -0.3 | 9.28µM* | 8.28µM* | -1.9
O=c1c2ccccc2nc(SCc2cccc(F)c2)n1-c1cccc(S(=O)(=O)N2CCCC2)c1 | 3.2 | ? | 6.57µM* | -5.7
CSCC[C@H](NC(=O)N1CCn2c1nc1ccccc12)C(=O)NCC1CCCO1 (stereo partly drawn) | -0.8 | -0.8% | 38.7% | -7.5
